Of roughly 7,900 targets only a part is listed; those with a hit were picked by preference. About 0.6% of all pairs of compound and target were hits. A number with no mark means an inactive call.
Key:
Assay in all cases: log2 fold change, soluble protein after heating vs DMSO (PISA); higher = thermal stabilisation; K562 cells, 10 uM, 30 min; active = over 0.2 and 3.5 SD of the protein, either way, in both replicates (recomputed)
saracatinib = compound: CN1CCN(CCOc2cc(OC3CCOCC3)c3c(Nc4c(Cl)ccc5c4OCO5)ncnc3c2)CC1 [saracatinib]
How it was run: (§1)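 K562 cells at 2×10^6 cells/mL were treated with 10 μM compound for 30 min. Aliquots were heated for 3 min across 48°C-58°C, pooled, and extracted in PBS with 0.5% NP-40 at 4°C; soluble protein was the supernatant after 21,000xg for 90 min. Soluble protein was quantified by TMTpro 16plex LC-MS/MS with channel sums equalised, and reported as log2 fold change in thermal stability against DMSO controls, with values from duplicates.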

sotrastaurin = compound: CN1CCN(c2nc(C3=C(c4c[nH]c5ccccc45)C(=O)NC3=O)c3ccccc3n2)CC1 [sotrastaurin]
How it was run: as §1

alvocidib = compound: CN1CC[C@H](c2c(O)cc(O)c3c(=O)cc(-c4ccccc4Cl)oc23)[C@H](O)C1 [alvocidib]
How it was run: as §1

Tubastatin A = compound: CN1CCc2c(c3ccccc3n2Cc2ccc(C(=O)NO)cc2)C1 [Tubastatin A]
How it was run: as §1

[1] = compound: CNC(=O)C1=CC=CC=C1NC2=NC(=NC=C2Cl)NC3=C(C=C(C=C3)N4CCOCC4)OC
How it was run: as §1

defactinib = compound: CNC(=O)c1ccc(Nc2ncc(C(F)(F)F)c(NCc3nccnc3N(C)S(C)(=O)=O)n2)cc1 [defactinib]
How it was run: as §1

rucaparib = compound: CNCc1ccc(-c2[nH]c3cc(F)cc4c3c2CCNC4=O)cc1 [rucaparib]
How it was run: as §1

[2] = compound: CNc1nc(-c2ccc3c(N)n[nH]c3c2)cc(N2C[C@@H](C(=O)NC3CCCCC3)CC[C@H]2C)n1
How it was run: as §1

encorafenib = compound: COC(=O)N[C@@H](C)CNc1nccc(-c2cn(C(C)C)nc2-c2cc(Cl)cc(NS(C)(=O)=O)c2F)n1 [encorafenib]
How it was run: as §1

[3] = compound: COC(=O)[C@H](CCSC)NC(=O)C1=C(C=C(C=C1)NC[C@H](CS)N)C2=CC=CC=C2
How it was run: as §1

[4] = compound: COC1=CC=C(C=C1)CN2C=CC3=C2C=C(C=C3)C(=O)NO
How it was run: as §1

filanesib = compound: CON(C)C(=O)N1N=C(c2cc(F)ccc2F)S[C@@]1(CCCN)c1ccccc1 [filanesib]
How it was run: as §1

zotarolimus = compound: CO[C@H]1C[C@@H]2CC[C@@H](C)[C@@](O)(O2)C(=O)C(=O)N2CCCC[C@H]2C(=O)O[C@H]([C@H](C)C[C@@H]2CC[C@H](n3cnnn3)[C@H](OC)C2)CC(=O)[C@H](C)/C=C(\C)[C@@H](O)[C@@H](OC)C(=O)[C@H](C)C[C@H](C)/C=C/C=C/C=C/1C [zotarolimus]
How it was run: as §1

idasanutlin = compound: COc1cc(C(=O)O)ccc1NC(=O)[C@@H]1N[C@@H](CC(C)(C)C)[C@](C#N)(c2ccc(Cl)cc2F)[C@H]1c1cccc(Cl)c1F [idasanutlin]
How it was run: as §1

alisertib = compound: COc1cc(Nc2ncc3c(n2)-c2ccc(Cl)cc2C(c2c(F)cccc2OC)=NC3)ccc1C(=O)O [alisertib]
How it was run: as §1

[5] = compound: COc1cc2nc(-c3cc(F)ccc3O)nc(N[C@@H]3CNC[C@H]3C(C)(C)O)c2cc1OC
How it was run: as §1

gefitinib = compound: COc1cc2ncnc(Nc3ccc(F)c(Cl)c3)c2cc1OCCCN1CCOCC1 [gefitinib]
How it was run: as §1

[6] = compound: COc1cccc2cc(-c3nc([C@H]4CC[C@H](C(=O)O)CC4)n4ncnc(N)c34)[nH]c12
How it was run: as §1

lapatinib = compound: CS(=O)(=O)CCNCc1ccc(-c2ccc3ncnc(Nc4ccc(OCc5cccc(F)c5)c(Cl)c4)c3c2)o1 [lapatinib]
How it was run: as §1

pictilisib = compound: CS(=O)(=O)N1CCN(Cc2cc3nc(-c4cccc5[nH]ncc45)nc(N4CCOCC4)c3s2)CC1 [pictilisib]
How it was run: as §1

Sequence of UniProt Q68DK7 (Q68DK7 whole entry, looked up): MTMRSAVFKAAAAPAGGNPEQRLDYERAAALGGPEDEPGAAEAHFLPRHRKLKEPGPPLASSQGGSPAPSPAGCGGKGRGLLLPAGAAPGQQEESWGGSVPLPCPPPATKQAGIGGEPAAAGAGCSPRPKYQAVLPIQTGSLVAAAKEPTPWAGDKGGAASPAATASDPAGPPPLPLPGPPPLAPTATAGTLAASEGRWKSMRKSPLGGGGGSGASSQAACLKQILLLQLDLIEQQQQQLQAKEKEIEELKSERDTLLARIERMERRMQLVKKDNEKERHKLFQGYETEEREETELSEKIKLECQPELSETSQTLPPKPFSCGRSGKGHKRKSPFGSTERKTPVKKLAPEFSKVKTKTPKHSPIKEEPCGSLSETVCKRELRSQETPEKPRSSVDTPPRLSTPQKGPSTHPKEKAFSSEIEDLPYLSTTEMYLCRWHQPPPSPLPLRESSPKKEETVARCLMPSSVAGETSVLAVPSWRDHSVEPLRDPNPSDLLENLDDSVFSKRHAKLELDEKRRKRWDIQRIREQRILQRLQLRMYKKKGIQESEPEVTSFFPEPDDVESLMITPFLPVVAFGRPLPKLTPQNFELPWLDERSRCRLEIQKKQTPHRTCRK
Sequence of UniProt Q96RE7 (Q96RE7 whole entry, looked up): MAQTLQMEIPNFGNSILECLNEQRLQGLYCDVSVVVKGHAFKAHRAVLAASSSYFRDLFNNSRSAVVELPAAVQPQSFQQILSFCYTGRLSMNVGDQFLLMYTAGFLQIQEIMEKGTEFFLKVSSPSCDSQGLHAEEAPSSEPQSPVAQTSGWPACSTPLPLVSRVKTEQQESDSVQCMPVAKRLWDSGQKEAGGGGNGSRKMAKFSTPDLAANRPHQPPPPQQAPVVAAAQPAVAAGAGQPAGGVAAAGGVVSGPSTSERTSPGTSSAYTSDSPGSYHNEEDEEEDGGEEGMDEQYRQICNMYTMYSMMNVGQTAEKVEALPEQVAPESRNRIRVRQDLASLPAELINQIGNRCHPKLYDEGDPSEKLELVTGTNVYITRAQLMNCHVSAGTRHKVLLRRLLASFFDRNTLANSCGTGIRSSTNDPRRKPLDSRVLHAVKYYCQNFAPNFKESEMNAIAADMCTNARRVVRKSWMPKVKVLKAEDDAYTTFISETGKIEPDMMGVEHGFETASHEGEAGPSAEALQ
Sequence of UniProt P20585 (P20585 whole entry, looked up): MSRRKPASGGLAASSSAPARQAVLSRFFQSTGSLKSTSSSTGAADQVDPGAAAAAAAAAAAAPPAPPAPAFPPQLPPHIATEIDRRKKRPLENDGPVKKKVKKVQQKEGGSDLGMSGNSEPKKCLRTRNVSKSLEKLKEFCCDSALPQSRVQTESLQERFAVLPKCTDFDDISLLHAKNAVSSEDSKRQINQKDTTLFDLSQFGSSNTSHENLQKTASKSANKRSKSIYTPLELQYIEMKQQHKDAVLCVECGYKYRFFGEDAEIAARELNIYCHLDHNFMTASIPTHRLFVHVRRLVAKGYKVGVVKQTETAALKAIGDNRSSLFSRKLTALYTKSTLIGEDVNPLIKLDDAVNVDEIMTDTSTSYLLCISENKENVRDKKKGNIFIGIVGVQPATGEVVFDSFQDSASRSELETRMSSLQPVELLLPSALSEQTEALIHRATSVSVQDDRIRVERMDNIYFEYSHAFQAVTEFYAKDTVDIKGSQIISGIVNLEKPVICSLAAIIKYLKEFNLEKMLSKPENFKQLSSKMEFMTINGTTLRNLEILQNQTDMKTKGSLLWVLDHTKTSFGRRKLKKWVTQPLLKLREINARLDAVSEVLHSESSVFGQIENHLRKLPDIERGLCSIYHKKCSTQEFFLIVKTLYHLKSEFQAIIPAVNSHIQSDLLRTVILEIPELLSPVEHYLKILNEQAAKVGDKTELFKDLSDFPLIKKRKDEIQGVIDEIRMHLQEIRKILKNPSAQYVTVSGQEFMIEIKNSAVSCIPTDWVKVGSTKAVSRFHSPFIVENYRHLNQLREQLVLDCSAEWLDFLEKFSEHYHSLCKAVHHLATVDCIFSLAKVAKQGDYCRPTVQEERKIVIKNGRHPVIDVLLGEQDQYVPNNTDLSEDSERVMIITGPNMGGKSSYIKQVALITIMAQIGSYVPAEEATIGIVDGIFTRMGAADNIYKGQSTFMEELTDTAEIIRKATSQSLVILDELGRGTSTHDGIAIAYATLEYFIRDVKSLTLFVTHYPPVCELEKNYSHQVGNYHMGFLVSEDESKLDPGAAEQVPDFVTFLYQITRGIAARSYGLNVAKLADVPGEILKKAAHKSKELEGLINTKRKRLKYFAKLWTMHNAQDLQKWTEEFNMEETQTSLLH
Sequence of UniProt Q99549 (Q99549 whole entry, looked up): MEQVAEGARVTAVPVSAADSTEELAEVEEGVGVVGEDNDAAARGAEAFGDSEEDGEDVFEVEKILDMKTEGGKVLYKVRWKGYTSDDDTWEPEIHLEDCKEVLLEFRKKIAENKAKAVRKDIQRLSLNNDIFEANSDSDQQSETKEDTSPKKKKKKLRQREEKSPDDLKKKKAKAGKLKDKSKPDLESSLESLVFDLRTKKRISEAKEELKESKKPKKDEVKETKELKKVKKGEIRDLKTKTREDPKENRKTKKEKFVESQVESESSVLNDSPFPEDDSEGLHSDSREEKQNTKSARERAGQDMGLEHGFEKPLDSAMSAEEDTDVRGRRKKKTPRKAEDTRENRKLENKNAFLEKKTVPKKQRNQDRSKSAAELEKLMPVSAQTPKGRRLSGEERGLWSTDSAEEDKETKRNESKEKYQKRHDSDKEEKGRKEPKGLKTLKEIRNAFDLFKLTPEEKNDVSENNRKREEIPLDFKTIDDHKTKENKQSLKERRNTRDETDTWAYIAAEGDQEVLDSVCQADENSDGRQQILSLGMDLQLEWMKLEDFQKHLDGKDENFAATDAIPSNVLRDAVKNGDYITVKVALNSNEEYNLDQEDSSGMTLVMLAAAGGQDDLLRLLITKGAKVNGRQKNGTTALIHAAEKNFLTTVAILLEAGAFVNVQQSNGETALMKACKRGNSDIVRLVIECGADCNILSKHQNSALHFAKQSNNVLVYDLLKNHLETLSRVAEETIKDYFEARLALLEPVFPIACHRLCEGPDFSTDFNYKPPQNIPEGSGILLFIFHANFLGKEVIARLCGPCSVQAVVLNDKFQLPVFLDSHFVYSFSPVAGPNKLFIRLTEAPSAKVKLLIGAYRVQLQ
Sequence of UniProt Q69YL0 (Q69YL0 whole entry, looked up): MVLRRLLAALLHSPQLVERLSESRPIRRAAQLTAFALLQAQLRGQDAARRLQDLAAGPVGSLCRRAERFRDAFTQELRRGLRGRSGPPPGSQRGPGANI
Sequence of UniProt Q9Y5B8 (Q9Y5B8 whole entry, looked up): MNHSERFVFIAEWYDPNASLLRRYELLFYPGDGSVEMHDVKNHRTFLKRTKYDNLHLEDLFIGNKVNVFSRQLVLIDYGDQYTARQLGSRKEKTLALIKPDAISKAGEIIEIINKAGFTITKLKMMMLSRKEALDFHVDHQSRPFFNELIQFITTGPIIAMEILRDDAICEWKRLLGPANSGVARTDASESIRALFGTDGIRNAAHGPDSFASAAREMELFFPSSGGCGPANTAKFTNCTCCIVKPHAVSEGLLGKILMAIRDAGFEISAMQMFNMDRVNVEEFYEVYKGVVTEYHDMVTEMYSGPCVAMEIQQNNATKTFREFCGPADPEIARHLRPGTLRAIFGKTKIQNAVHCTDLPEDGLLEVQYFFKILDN
Sequence of UniProt Q9UHC9 (Q9UHC9 whole entry, looked up): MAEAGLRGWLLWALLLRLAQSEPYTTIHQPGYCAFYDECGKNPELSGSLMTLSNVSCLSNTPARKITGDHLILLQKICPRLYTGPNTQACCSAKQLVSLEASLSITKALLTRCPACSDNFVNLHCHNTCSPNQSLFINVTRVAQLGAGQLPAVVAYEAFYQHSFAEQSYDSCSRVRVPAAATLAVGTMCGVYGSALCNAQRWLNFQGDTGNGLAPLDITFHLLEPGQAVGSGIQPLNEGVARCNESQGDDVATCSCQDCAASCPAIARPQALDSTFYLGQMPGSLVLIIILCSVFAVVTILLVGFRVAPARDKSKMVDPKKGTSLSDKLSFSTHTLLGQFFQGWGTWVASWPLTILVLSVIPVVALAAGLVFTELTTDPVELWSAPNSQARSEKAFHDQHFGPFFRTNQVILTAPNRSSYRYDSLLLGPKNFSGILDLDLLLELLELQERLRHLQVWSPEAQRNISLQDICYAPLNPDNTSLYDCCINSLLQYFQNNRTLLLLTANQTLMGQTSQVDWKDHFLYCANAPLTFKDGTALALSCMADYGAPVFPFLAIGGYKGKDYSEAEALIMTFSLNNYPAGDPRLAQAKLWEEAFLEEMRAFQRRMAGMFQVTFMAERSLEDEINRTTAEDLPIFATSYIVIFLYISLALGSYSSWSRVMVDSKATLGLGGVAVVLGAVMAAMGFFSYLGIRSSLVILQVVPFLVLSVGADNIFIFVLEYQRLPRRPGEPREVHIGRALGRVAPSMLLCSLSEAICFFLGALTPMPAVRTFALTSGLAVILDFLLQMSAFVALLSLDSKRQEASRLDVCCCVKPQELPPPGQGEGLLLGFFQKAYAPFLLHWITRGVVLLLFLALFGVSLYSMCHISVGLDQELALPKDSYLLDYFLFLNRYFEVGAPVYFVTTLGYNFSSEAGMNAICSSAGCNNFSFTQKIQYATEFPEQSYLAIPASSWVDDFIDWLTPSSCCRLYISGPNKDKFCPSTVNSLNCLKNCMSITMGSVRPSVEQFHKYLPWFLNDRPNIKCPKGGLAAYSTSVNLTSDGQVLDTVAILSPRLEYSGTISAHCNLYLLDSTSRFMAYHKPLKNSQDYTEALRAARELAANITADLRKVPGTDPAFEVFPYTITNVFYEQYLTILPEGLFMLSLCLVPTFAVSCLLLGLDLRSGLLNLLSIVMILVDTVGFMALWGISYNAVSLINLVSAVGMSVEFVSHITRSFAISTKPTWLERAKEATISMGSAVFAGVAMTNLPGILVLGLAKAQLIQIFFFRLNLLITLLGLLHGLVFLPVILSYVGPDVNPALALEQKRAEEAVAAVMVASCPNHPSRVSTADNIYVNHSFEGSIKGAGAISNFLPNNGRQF

Row | Target | log2 fold change (saracatinib) | log2 fold change (sotrastaurin) | log2 fold change (alvocidib) | log2 fold change (Tubastatin A) | log2 fold change [1] | log2 fold change (defactinib) | log2 fold change (rucaparib) | log2 fold change [2] | log2 fold change (encorafenib) | log2 fold change [3] | log2 fold change [4] | log2 fold change (filanesib) | log2 fold change (zotarolimus) | log2 fold change (idasanutlin) | log2 fold change (alisertib) | log2 fold change [5] | log2 fold change (gefitinib) | log2 fold change [6] | log2 fold change (lapatinib) | log2 fold change (pictilisib)
1 | MSH3 (UniProt P20585) | -0.013 | -0.003 | -0.015 | 0.045 | -0.026 | 0.015 | 0.031 | -0.011 | 0.069 | -0.02 | -0.074 | 0.005 | 0.036 | -0.004 | 0.008 | 0.093 | 0.005 | 0 | 0.042 | -0.006
2 | MPHOSPH8 isoform 2 (UniProt Q99549) | 0.088 | 0.018 | 0.005 | 0 | – | 0.015 | – | -0.064 | – | 0.013 | -0.002 | 0.128 | -0.191 | 0.062 | -0.016 | 0.032 | – | 0.125 | 0.024 | –
3 | NME7 (UniProt Q9Y5B8) | -0.109 | -0.017 | -0.117 | 0.054 | 0.016 | -0.047 | 0.006 | -0.001 | 0.086 | -0.006 | -0.1 | 0.124 | 0.058 | -0.041 | 0.054 | 0.015 | – | -0.077 | -0.046 | 0.071
4 | MSL1 (UniProt Q68DK7) | -0.026 | 0.052 | – | – | -0.253 | -0.069 | -0.042 | 0.04 | -0.088 | -0.017 | -0.163 | -0.013 | – | -0.113 | -0.081 | 0.275 | 0.04 | -0.012 | -0.117 | 0.197
5 | NPC1L1 (UniProt Q9UHC9) | -0.026 | 0.033 | 0.013 | 0.005 | – | -0.093 | -0.06 | -0.051 | -0.038 | 0.093 | -0.177 | -0.099 | -0.09 | -0.041 | -0.144 | 0.079 | 0.557 | 0.106 | -0.105 | –
6 | NCBP2AS2 (UniProt Q69YL0) | 0.056 | 0.215 | -0.004 | -0.064 | -0.005 | 0.013 | -0.03 | -0.081 | 0.031 | 0.031 | – | -0.09 | -0.051 | -0.023 | -0.058 | -0.42 (active) | -0.137 | 0.044 | -0.093 | 0.033
7 | MON1A (UniProt Q86VX9) | 0.013 | 0.058 | – | 0.047 | -0.103 | – | -0.023 | 0.029 | 0.253 | – | -0.118 | -0.023 | – | – | 0.291 | -0.042 | 0.427 | 0.049 | -0.003 | -0.011
8 | NUMBL (UniProt Q9Y6R0) | -0.088 | -0.412 (active) | 0.07 | – | 0.144 | -0.101 | – | -0.015 | – | 0.098 | -0.079 | 0.128 | -0.012 | -0.061 | -0.168 | 0.005 | 0.036 | -0.149 | 0.012 | -0.022
9 | NACC1 (UniProt Q96RE7) | -0.055 | -0.141 | -0.26 | 0.034 | -0.063 | -0.312 | 0.01 | -0.006 | 0.13 | -0.021 | 0.009 | -0.116 | 0.103 | 0.02 | 0.016 | -0.198 | 0.021 | 0.024 | -0.031 | -0.034

Source: the supplement of paper PMC10849652
